Results filed as inconclusive are left out. Activity calls are given as the source filed them. Rule as the data show it, unless noted: active = inhibition above about 30%; inactive = the rest.
What was measured:
[1] = reducers of endogenous Her2 protein level, primary screen, SKBR3 breast tumor cells, AlphaScreen, ATP viability (AID 461;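 active = Her2 level under about 52% in both replicate screens, with viability over 70% of control, limit read from the data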;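 as to Her2 level: lower value means less Her2 protein in the cells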;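 as to viability: percent of carrier control wells set as 100% viability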); conditions: 18-24 h, measured here: SKBR3 viability, ATP luminescence, at 10 µM
[2] = biological target: Receptor tyrosine-protein kinase erbB-2 (Homo sapiens) (UniProt P04626); experiment: as above; conditions: 18-24 h, at 10 µM, stronger effect = lower value
Receptor tyrosine-protein kinase erbB-2 (Homo sapiens), sequence (P04626 whole entry, looked up): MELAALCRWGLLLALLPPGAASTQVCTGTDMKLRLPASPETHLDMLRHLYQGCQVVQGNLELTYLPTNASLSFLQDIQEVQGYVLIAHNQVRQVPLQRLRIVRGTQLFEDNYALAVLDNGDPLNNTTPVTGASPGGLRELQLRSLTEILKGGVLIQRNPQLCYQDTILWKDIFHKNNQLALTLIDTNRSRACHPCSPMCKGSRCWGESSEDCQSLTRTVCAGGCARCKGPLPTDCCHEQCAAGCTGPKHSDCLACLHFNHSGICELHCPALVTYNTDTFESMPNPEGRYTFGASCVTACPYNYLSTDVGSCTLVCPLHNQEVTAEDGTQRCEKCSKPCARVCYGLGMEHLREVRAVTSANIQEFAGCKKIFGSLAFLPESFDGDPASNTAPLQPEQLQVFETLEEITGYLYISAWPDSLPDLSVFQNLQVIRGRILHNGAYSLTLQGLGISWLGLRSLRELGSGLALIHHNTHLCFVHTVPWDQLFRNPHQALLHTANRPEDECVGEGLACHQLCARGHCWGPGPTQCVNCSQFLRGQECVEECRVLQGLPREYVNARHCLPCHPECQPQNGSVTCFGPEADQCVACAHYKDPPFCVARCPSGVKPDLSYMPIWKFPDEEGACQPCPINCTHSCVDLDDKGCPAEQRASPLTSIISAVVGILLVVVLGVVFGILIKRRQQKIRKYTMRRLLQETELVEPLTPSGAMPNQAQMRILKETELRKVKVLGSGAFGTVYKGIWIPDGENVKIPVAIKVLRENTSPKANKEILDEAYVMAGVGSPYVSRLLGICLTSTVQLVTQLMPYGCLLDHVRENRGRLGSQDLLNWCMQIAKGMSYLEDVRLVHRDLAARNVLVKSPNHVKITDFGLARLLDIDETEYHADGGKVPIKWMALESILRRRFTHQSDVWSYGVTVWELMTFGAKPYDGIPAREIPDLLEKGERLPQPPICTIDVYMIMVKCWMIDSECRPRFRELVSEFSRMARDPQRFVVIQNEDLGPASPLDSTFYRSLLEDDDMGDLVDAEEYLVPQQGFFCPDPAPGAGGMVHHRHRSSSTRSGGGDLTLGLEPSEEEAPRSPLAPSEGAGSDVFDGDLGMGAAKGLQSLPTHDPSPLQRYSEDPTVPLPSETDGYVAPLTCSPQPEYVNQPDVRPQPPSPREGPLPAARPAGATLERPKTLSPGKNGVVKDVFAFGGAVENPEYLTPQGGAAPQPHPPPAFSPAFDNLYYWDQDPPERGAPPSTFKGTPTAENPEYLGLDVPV

[3] = SK-BR-3 cell growth inhibitors, pilot screen, 24 h, human (AID 572;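 active = viability at or below 10% of carrier control in both of two separate runs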;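 also: compound exposure lasted between 18 and 24 h rather than exactly 24 h; 100% = carrier-treated control wells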); conditions: SK-BR-3 viability, CellTiter-Glo luminescence, at 10 µM, stronger effect = lower value
[4] = HUVEC growth inhibition – cell-based, human, primary screen (AID 575;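 active = viability at or below 30% in both replicate assays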;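 also: 100% = median of untreated cell wells with 0.1% DMSO on each plate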); conditions: HUVEC proliferation, CellTiter-Glo luminescence, 72 h; at 10 µM; stronger effect = lower value
[5] = growth inhibitors of H69AR lung tumor, primary screen, human, duplicate replicates (AID 580;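 active = viability at or under a set limit in both replicates, limit being median viability minus 3 SD, cut at about 48% in these data, passing the limit was not always enough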;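 also: 100% = mean luminescence of untreated wells and 0% = no signal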); conditions: H69AR lung tumor cells viability, ATP luminescence, 72 h; at 10 µM; stronger effect = lower value
[6] = reversal of MRP1-mediated doxorubicin resistance, pilot screen, H69AR cells, doxorubicin co-treatment (AID 601;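 active = viability loss from added drug above about 55%, and viability with drug at most 40%, in both replicates, limit read from the data, passing the limit was not always enough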); conditions: CellTiter-Glo, 72 h, at 10 µM; for differential viability (reversal): stronger effect = higher value
[7] = 384-well plate pilot, post-Golgi transport modulator project, inhibition of yeast transport mutant growth (AID 636; in the data active = inhibition above about 31%); conditions: absorbance 615 nm, about 18 h, stronger effect = higher value
[8] = growth suppression of yeast trafficking mutant, preliminary HTS, modulators of trafficking downstream of Golgi apparatus project, 1536-format plate, OD 615 nm (AID 637); conditions: yeast transport mutant growth, absorbance 615 nm, 18 h; stronger effect = higher value
[9] = OD615 S. cerevisiae growth inhibition, permissive medium, pilot counter-assay, permissive growth control for S. cerevisiae lifespan shortening project (AID 705;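 active = growth inhibition above 25% in both replicates, a cutoff set 3 SD above the mean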); conditions: OD615, 24 h, at 10 µM, stronger effect = higher value
[10] = Restrictive medium S. cerevisiae growth inhibition, OD615, pilot screen of yeast lifespan reduction project, restrictive growth control (AID 706;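 active = growth inhibition above a set limit, 3 SD over mean compound inhibition, in both replicates, cut at about 43% in these data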;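 also: modified DeaD lifespan yeast strain shifted to restrictive glucose medium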); conditions: OD615, 48 h, at 10 µM, stronger effect = higher value
[11] = viability gain of MRP-1-high H69AR cells under doxorubicin, pilot screen, MRP-1 activator project, CellTiter-Glo, duplicate (AID 807;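 active = viability increase at or above a cutoff of the median across tested compounds plus 3 SD, cut at about 8.5% in these data, passing the limit was not always enough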;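 also: compound pretreatment 18-22 h then 72 h combined with doxorubicin; 0% = doxorubicin alone and 100% = vehicle without doxorubicin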); conditions: H69AR viability with doxorubicin, CellTiter-Glo luminescence; at 10 µM; stronger effect = higher value
[12] = growth suppression of beta-catenin knockout HCT116, pilot screen, human colon tumor cells (AID 823;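 active = cell viability at or below a set limit in both duplicate runs, the limit being the all-compound median minus 4 SD, cut at about 23% in these data, passing the limit was not always enough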;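 also: 0% = wells killed by 20 µM Hyamine and 100% = untreated DMSO cell wells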); conditions: CellTiter-Glo, 60 h, at 10 µM, stronger effect = lower value
[13] = growth suppression of PTEN-deleted HCT116, pilot screen, cell-based, HCT116 clonal line, CellTiter-Glo (AID 824;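 active = viability at or below 27.92% in each of two runs, the all-compound median minus 4 SD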;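 also: 0% = 20 µM Hyamine control and 100% = vehicle cell control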); conditions: 60 h, at 10 µM, stronger effect = lower value
[14] = inhibitors of the yeast RAM network, pilot screen, dse1pr::URA3 reporter, 5-FOA selection (AID 869;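 active = inhibition over a set limit, the all-compound mean plus 3 SD, in both replicate runs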;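 also: 0% = DMSO wells with no growth and 100% = 10 µM 1-NA-PP1 with full growth; RAM network block rescues cells from 5-FOA so hits raise OD615 growth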); conditions: S. cerevisiae dse1pr::URA3 5-FOA growth, OD615, 2 d; at 10 µM; stronger effect = higher value; strain carries analog-sensitive mutant Cbk1 kinase
[15] = RAM signaling pathway blockade in yeast – S. cerevisiae, Pdr1DBD-CYC8 efflux-inhibited sensitized strain, primary screen (AID 1298;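 active = RAM network inhibition above 8.4% in each of two replicates, 3 SD over the compound average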;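 also: 0% = DMSO untreated cells without growth and 100% = 10 µM 1-NA-PP1 full growth; higher means more yeast growth rescued from 5-FOA killing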); conditions: S. cerevisiae cbk1-as DSE1-URA3 strain, 5-FOA growth OD615, 2 d; at 50 µM; stronger effect = higher value
[16] = H69AR cells + 2 uM doxorubicin, measured here: viability with 2 uM doxorubicin, stronger effect = lower value
[17] = H69AR cells, compound alone cytotoxicity

| SMILES | viability [1] | Her2 level [2] | viability [3] | viability [4] | viability [5] | differential viability (reversal) ([6]; H69AR cells + 2 uM doxorubicin) | viability [6, 16] | viability [6, 17] | inhibition [7] | inhibition [8] | growth inhibition [9] | growth inhibition [10] | viability increase [11] | viability [12] | viability [13] | inhibition [14] | RAM network inhibition [15] |
| --- | --- | --- | --- | --- | --- | --- | --- | --- | --- | --- | --- | --- | --- | --- | --- | --- | --- |
| O=C(c1ccc(Br)cc1)N1CCN(S(=O)(=O)c2ccccc2)CC1 | 113% | 120% (inactive) | 113% (inactive) | 103% (inactive) | 92.6% (inactive) | -2.33% (inactive) | 94.9% | 92.6% | 3.33% (inactive) | 2.33% (inactive) | 4.02% (inactive) | 11.1% (inactive) | -1.15% (inactive) | 84.7% (inactive) | 90.4% (inactive) | 1.71% (inactive) | 1.8% (inactive) |
| O=C(c1cnc2n(c1=O)CCS2)N(C1CCCCC1)C1CCCCC1 | 87% | 84% (inactive) | 87% (inactive) | 106% (inactive) | 102% (inactive) | 5.03% (inactive) | 97.4% | 102% | -4.53% (inactive) | -1% (inactive) | 2.67% (inactive) | -18.9% (inactive) | -2.34% (inactive) | 101% (inactive) | 92.3% (inactive) | 1.71% (inactive) | 2.61% (inactive) |
| COc1ccc(OC)c(C2CC(=O)NC(SC)=C2C#N)c1 (stereo not drawn) | 102% | 94% (inactive) | 102% (inactive) | 83.1% (inactive) | 94.3% (inactive) | 11.6% (inactive) | 82.8% | 94.3% | -5.33% (inactive) | -9.02% (inactive) | -11.4% (inactive) | -5.61% (inactive) | 0.31% (inactive) | 104% (inactive) | 92.6% (inactive) | -0.015% (inactive) | 2.19% (inactive) |
| Cc1cc(C)cc(NC(=O)CSc2nnc(Cc3cccn3C)n2-c2ccc(F)cc2)c1 | 87% | 84% (inactive) | 87% (inactive) | 63.1% (inactive) | 86.6% (inactive) | 14% (inactive) | 72.6% | 86.6% | -1.2% (inactive) | -11.5% (inactive) | 3.92% (inactive) | 14.7% (inactive) | -4.83% (inactive) | 74.6% (inactive) | 71.6% (inactive) | 3.69% (inactive) | 7.38% (inactive) |
| CCC1CCCCN1C(=O)CSc1nnc(-c2ccc(OC)cc2)o1 (stereo not drawn) | 98% | 102% (inactive) | 98% (inactive) | 99.8% (inactive) | 87.6% (inactive) | -6.46% (inactive) | 94.1% | 87.6% | -3.6% (inactive) | -9.34% (inactive) | 7.74% (inactive) | 54.4% (active) | -1.66% (inactive) | 95.5% (inactive) | 95.7% (inactive) | 2.38% (inactive) | 1.19% (inactive) |
| COc1ccc(CNC(=O)c2nnn(Cc3ccc(OC)cc3)c2N)cc1 | 89.5% | 101% (inactive) | 89.5% (inactive) | 77.5% (inactive) | 86.5% (inactive) | -1.82% (inactive) | 88.3% | 86.5% | -2.69% (inactive) | 3.17% (inactive) | -3.35% (inactive) | -1.51% (inactive) | -3.08% (inactive) | 91% (inactive) | 85.4% (inactive) | 1.69% (inactive) | 2.66% (inactive) |
| CC(C)c1ncc(C(O)c2cccc3ccccc23)n1C (stereo not drawn) | 97.5% | 129% (inactive) | 97.5% (inactive) | 113% (inactive) | 87.5% (inactive) | 4.07% (inactive) | 83.5% | 87.5% | -4.68% (inactive) | -5.5% (inactive) | -21.2% (inactive) | -7.64% (inactive) | -0.83% (inactive) | 81.6% (inactive) | 79.1% (inactive) | 1.15% (inactive) | 0.82% (inactive) |
| COc1ccc(OCC(=O)N2CC3(C)CC2CC(C)(C)C3)cc1 (stereo not drawn) | 96% | 84% (inactive) | 96% (inactive) | 108% (inactive) | 99.8% (inactive) | 17% (inactive) | 82.8% | 99.8% | -3.2% (inactive) | -2.9% (inactive) | -9.87% (inactive) | -0.89% (inactive) | 0.69% (inactive) | 97.9% (inactive) | 92% (inactive) | 1.06% (inactive) | 1.07% (inactive) |
| CC1CCCN(C(=O)CN2C(=O)c3ccccc3C2=O)C1 (stereo not drawn) | 93.5% | 104% (inactive) | 93.5% (inactive) | 93.8% (inactive) | 84.8% (inactive) | -6.78% (inactive) | 91.6% | 84.8% | -3.59% (inactive) | -6.33% (inactive) | -15.4% (inactive) | -9.79% (inactive) | -0.25% (inactive) | 101% (inactive) | 98.7% (inactive) | 1.7% (inactive) | 0.38% (inactive) |

— PubChem BioAssay
